# Data: PubChem BioAssay
# The source made the active and inactive calls.
# What was measured:
# [1] = small molecules captured by biotinylated probe aFSTL3 – biochemical, small-molecule microarray, fluorescence 635/667, stem cell growth factor project, primary screen (AID 1064); conditions: higher = more signal;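 also: measures binding of the biotinylated anti-FSTL3 antibody to printed compounds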
# [2] = binders from COS7 lysate, DM2A8 probe, primary screen, torsin A project, cell lysate, small-molecule microarray, fluorescence 635/667 (AID 1065); conditions: higher = more signal, COS7 lysate expressing mutant human TOR1A
# [3] = small molecules captured by biotinylated probe aFGF2 – biochemical, small-molecule microarray, fluorescence 635/667, stem cell growth factor project, primary screen (AID 1067); conditions: higher = more signal;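 also: measures binding of biotinylated aFGF2 protein to printed compounds on slides; z-score merges feature fluorescence and signal-to-noise across triplicate slides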
# [4] = small molecules captured by biotinylated probe aFGF10 – biochemical, small-molecule microarray, fluorescence 635/667, stem cell growth factor project, primary screen (AID 1071); conditions: higher = more signal;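 also: score merges 667 nm spot intensity and signal to noise from triplicate slides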
# [5] = target: Neurogenic locus notch homolog protein 2 (Homo sapiens) (UniProt Q04721); test: small molecules binding Notch2 protein – biochemical, small-molecule microarray, 635 nm fluorescence, stem cell growth factors, primary screen (AID 1073); conditions: higher = more signal
# [6] = target: Pro-neuregulin-1, membrane-bound isoform (Homo sapiens) (UniProt Q02297); test: small molecules binding neuregulin-1 protein – biochemical, small-molecule microarray, fluorescence 635/667, psychiatric disease protein project, primary screen (AID 1075); conditions: NRG1 binding, 635 nm fluorescence, higher = more signal;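 also: score combines 667 nm spot fluorescence with signal to noise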
# Chain of Pro-neuregulin-1, membrane-bound isoform (Homo sapiens) (Q02297 whole entry, looked up, the tested form may be a part, canonical isoform): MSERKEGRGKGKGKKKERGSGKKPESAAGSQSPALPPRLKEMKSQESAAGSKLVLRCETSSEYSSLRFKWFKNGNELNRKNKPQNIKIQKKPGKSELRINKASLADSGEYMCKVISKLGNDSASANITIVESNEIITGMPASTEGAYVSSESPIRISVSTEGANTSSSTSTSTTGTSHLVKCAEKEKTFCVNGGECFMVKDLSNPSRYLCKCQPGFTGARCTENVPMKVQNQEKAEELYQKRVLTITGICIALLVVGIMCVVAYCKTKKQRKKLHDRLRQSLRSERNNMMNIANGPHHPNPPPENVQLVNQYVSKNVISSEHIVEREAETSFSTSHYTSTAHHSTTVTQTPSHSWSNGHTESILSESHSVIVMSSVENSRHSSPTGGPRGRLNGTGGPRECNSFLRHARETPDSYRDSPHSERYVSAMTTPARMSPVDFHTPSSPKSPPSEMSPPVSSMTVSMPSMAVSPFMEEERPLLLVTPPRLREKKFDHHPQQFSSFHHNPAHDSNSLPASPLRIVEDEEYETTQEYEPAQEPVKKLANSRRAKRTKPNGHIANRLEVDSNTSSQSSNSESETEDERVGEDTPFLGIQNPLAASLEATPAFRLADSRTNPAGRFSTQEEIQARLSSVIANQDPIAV
# [7] = system: Neuregulin-1 EGF-like domain; test: small molecules binding NRG1 EGF domain – biochemical, small-molecule microarray, 635 nm fluorescence, primary screen (AID 1081); conditions: higher = more signal;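 also: binding of the protein to compounds printed on small-molecule microarray slides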
# [8] = FRG1 expression reporter modulators in myotubes – cell-based, C2C12 myotubes, firefly/Renilla luciferase, luminescence, FRG1 inhibition for FSHD, primary screen (AID 1084); conditions: FRG1 promoter luciferase, higher = more signal, called active from +8 up or from −8 down
# [9] = small molecules captured by biotinylated probe aFST – biochemical, small-molecule microarray, fluorescence 635/667, stem cell growth factor project, primary screen (AID 1086); conditions: higher = more signal;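 also: score merges 667 nm fluorescence with signal-to-noise of each printed compound spot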
# [10] = binders of probe aHhip on microarray, primary screen, stem cell growth factor project, biochemical, small-molecule microarray, fluorescence 635/667 (AID 1087); conditions: higher = more signal;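 also: score merges spot fluorescence at 667nm with spot signal to noise ratio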
# [11] = system: PRMT1 (protein arginine N-methyltransferase 1); test: small molecules binding arginine methyltransferase PRMT1 – biochemical, small-molecule microarray, 635 nm fluorescence, primary screen (AID 1088); conditions: higher = more signal;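 also: binding of Prmt1 protein to compounds spotted on small-molecule microarray slides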
# [12] = growth effects on S. cerevisiae YJM789 – YJM789 clinical isolate, OD600, 24 h, basal, primary screen (AID 1089); conditions: higher = more signal, called active from +8 up or from −8 down;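 also: growth of clinical yeast isolate S. cerevisiae YJM 789 seeded 1000 cells per well; test concentration not given here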
# [13] = S. pombe growth modifiers, basal conditions – strain 972, OD600, 24 h, no modulator, primary screen (AID 1090);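 also: basal condition with compound alone and no growth modifier present; test concentration not given here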; conditions: S. pombe 972 growth, higher = more signal, called active from +8 up or from −8 down
# [14] = budding yeast growth modifiers under rapamycin – strain BY4716, OD600, 96 h, primary screen (AID 1091); also: test concentration not given here; conditions: S. cerevisiae BY4716 + rapamycin, higher = more signal, called active from +8 up or from −8 down
# [15] = target: Torsin-1A-interacting protein 2 (Homo sapiens) (UniProt Q8NFQ8); test: small molecules binding lysate-expressed LULL1 – cell lysate, human LULL1 lysate, 635/667 nm fluorescence, primary screen (AID 1092); conditions: small-molecule microarray, hLULL1 lysate binding, 635 nm fluorescence; higher = more signal;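 also: probe is lysate of COS7 cells overexpressing human LULL1; score merges per-feature 667 nm fluorescence with signal-to-noise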
# Chain of Torsin-1A-interacting protein 2 (Homo sapiens) (Q8NFQ8 whole entry, looked up): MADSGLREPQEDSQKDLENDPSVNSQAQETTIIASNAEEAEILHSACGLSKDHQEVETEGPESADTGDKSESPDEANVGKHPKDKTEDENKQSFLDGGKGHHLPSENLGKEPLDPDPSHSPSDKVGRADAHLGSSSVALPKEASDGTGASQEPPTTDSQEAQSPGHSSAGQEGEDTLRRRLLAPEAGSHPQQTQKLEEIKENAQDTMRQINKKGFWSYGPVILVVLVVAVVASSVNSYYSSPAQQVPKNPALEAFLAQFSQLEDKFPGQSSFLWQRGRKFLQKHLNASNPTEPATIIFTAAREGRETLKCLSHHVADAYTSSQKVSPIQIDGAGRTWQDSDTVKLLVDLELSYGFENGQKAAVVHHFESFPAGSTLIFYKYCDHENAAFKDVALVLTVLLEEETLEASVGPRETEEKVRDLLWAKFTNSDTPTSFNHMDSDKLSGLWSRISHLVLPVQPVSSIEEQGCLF
# [16] = optical density change of DRC41 E. coli – strain DRC41, OD650, 24 h, E. coli filamentation project, primary screen (AID 1093);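 also: MC1000 strain lacking acrAB efflux and sulA so SOS filamentation is blocked; test concentration not given here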; conditions: E. coli DRC41 growth, higher = more signal, called active from +8 up or from −8 down
# [17] = probe aLefty2 binding to arrayed compounds – biochemical, biotinylated probe, 635/667 nm fluorescence, primary screen (AID 1094); conditions: small-molecule microarray, higher = more signal;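 also: score merges spot fluorescence near 667 nm with spot signal-to-noise ratio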
# [18] = system: Noggin (protein binding on small-molecule microarray); test: small molecules binding Noggin protein – biochemical, 635/667 nm fluorescence, primary screen (AID 1095); conditions: 635 nm fluorescence, higher = more signal;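 also: score merges 667 nm feature fluorescence with signal to noise over triplicate slides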
# [19] = target: Neurogenic locus notch homolog protein 3 (Homo sapiens) (UniProt Q9UM47); test: small molecules binding NOTCH3 protein – biochemical, 635/667 nm fluorescence, primary screen (AID 1096); conditions: small-molecule microarray, 635 nm fluorescence, higher = more signal
# Chain of Neurogenic locus notch homolog protein 3 (Homo sapiens) (Q9UM47 whole entry, looked up): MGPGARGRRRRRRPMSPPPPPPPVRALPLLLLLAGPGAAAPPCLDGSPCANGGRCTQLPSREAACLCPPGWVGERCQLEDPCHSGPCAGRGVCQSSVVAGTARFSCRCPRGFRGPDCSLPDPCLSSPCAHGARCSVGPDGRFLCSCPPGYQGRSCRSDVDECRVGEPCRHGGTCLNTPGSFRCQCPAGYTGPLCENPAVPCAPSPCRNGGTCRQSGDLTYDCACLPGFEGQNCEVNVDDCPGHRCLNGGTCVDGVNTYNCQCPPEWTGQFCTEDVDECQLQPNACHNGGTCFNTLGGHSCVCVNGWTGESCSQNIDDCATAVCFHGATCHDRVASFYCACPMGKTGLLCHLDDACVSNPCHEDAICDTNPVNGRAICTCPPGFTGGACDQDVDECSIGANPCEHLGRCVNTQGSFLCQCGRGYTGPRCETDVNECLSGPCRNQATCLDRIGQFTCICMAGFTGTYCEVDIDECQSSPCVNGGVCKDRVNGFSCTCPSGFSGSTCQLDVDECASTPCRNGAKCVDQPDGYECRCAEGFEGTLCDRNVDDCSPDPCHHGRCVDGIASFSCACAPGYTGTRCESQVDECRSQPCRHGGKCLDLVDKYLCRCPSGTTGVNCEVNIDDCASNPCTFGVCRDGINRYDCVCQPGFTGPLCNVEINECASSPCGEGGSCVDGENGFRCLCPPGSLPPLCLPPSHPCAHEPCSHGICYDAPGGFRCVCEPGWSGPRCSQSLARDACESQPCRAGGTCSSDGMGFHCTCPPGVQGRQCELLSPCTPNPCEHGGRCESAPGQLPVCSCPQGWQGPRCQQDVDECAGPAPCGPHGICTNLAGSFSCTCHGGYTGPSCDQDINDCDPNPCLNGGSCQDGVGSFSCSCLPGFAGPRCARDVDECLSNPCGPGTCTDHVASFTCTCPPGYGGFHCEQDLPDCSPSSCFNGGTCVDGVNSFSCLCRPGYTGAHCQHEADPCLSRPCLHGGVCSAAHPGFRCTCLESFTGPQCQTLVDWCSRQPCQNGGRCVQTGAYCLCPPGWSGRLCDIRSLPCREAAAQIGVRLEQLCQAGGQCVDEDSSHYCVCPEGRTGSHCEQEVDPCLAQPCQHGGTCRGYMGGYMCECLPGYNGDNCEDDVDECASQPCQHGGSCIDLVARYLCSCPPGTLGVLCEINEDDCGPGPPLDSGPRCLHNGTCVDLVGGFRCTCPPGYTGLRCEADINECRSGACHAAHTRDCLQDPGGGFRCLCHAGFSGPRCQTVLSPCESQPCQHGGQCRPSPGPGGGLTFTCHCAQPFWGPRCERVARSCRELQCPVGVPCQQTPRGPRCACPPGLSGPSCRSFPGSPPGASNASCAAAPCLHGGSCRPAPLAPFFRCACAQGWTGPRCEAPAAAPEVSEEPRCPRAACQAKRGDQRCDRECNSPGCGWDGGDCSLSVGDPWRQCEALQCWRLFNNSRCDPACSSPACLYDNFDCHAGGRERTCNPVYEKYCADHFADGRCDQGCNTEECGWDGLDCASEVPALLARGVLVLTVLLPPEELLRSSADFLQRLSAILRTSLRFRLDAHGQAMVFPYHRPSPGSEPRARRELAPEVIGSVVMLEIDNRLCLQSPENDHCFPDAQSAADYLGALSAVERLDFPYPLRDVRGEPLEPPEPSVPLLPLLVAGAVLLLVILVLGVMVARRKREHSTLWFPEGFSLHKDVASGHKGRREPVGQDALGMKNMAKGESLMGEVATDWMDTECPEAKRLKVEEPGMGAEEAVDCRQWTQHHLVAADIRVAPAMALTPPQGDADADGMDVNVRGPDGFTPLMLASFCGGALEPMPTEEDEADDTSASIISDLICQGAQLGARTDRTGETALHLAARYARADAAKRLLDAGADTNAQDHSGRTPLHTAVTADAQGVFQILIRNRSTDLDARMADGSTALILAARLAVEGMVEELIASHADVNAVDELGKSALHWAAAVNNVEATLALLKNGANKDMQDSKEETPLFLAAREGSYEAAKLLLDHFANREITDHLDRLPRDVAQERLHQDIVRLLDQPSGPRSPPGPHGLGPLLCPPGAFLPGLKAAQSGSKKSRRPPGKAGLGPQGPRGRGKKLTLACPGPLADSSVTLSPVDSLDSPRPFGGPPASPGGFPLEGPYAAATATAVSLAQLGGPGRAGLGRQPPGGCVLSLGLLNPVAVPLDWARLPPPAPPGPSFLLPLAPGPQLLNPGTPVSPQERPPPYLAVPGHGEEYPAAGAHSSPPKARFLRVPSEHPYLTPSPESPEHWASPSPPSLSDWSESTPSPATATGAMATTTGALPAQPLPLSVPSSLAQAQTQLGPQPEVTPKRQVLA
# [20] = probe aEGFR binding to arrayed compounds – biochemical, biotinylated probe, 635/667 nm fluorescence, primary screen (AID 1097); conditions: small-molecule microarray, higher = more signal;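 also: probe is a biotinylated anti-EGFR antibody binding compounds printed on slides; score combines fluorescence near 667 nm and signal to noise of each spot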
SMILES,composite z-score [1],composite z-score [2],composite z-score [3],composite z-score [4],composite z-score [5],composite z-score [6],composite z-score [7],z-score [8],composite z-score [9],composite z-score [10],composite z-score [11],z-score [12],z-score [13],z-score [14],composite z-score [15],z-score [16],composite z-score [17],composite z-score [18],composite z-score [19],composite z-score [20]
CCC[C@@H]1C=C(C(=O)O)[C@H](c2ccc(C)cc2)N1S(=O)(=O)c1ccc(C)cc1,-0.0973,0.0641,0.0485,0.854,1.35,1.79,1.26,-1.09 (inactive),0.648,0.099,0.844,-0.545 (inactive),0.249 (inactive),-0.34 (inactive),3.68,-0.499 (inactive),0.0943,-0.327,0.62,0.0992
CC=CC(O)C1C=CC2C(=O)N(c3ccccc3)C(=O)C2N1Nc1ccc(C(C)C)cc1 (stereo not given),0.0035,0.238,0.125,0.771,1.65,1.52,1.26,0.715 (inactive),1.16,-0.0024,1.53,0.842 (inactive),0.877 (inactive),1.06 (inactive),3.13,-1.71 (inactive),0.183,0.321,1.05,0.14
COc1ccc(C#Cc2ccc3c(c2)[C@]2(C(=O)N3)[C@H](C(=O)NC[C@H](O)c3ccccc3)[C@H]3C(=O)O[C@H](c4ccccc4)[C@H](c4ccccc4)N3[C@@H]2c2ccc(OCCO)cc2)cc1,-0.547,0.637,-0.0005,0.6,0.975,1.07,1.19,0.943 (inactive),0.0324,-0.32,1.49,2.85 (inactive),1.64 (inactive),4.35 (inactive),2.96,-0.508 (inactive),-0.22,1.52,1.09,-0.0746
Cc1ccc([C@H]2[C@H](C(=O)O)[C@H](Sc3ccccc3)[C@@H](C(C)C)N2S(=O)(=O)c2ccc(C)cc2)cc1,-0.182,-0.126,0.167,0.307,1.49,1.78,0.945,-2.58 (inactive),1.31,-0.226,1.03,-0.611 (inactive),-0.0319 (inactive),-0.993 (inactive),3.03,-1.69 (inactive),0.179,0.0176,1.13,-0.0679
Cc1cc(C)cc(N2C(=O)CS(=O)(=O)C2c2cccc([N+](=O)[O-])c2)c1 (stereo not given),0.228,0.661,0.245,0.366,1.17,1.63,1.04,-1.47 (inactive),1.18,1.53,1.13,-0.703 (inactive),-1.22 (inactive),-0.522 (inactive),2.13,-0.268 (inactive),0.788,0.0104,0.726,0.477
C=CCC(OC(C)=O)[C@@H]1[C@@H](N(Cc2ccc(-c3ccccc3)cc2)C(=O)Cc2ccc(OC)cc2)c2cc(OCCCO)ccc2N1C(=O)c1ccc2ccccc2n1 (stereo not given in full),0.0604,-0.11,-0.0074,-0.0502,0.0378,-0.111,-0.271,-0.83 (inactive),0.411,-0.0994,-0.298,-1.15 (inactive),-0.832 (inactive),-0.551 (inactive),1.02,0.374 (inactive),0.0171,-0.49,0.0617,-0.0784
COC(=O)c1ccc(C23CC2(C(NP(=O)(c2ccccc2)c2ccccc2)c2ccccc2)C3)cc1 (stereo not given),0.741,0.275,-0.0009,0.0592,1.73,2.26,1.17,-4.52 (inactive),1.73,0.0596,0.214,-2.72 (inactive),-1.76 (inactive),-0.789 (inactive),3.18,0.259 (inactive),0.888,0.13,1.07,0.0632
CC(=CC1CCCCC1)[C@@H](NC(=O)c1ccc(C(F)(F)F)cc1)c1ccc(-c2ccccc2)cc1,0.21,-0.259,0.0083,-0.0821,0.0836,1.02,-0.54,0.235 (inactive),0.112,0.57,-0.211,0.537 (inactive),-0.91 (inactive),-0.938 (inactive),-0.192,-1.33 (inactive),0.0943,0.0323,-0.779,0.0353
C=CCC(OC(C)=O)[C@@H]1[C@@H](N(Cc2cccc3ccccc23)C(=O)c2ccc(C)cc2)c2cc(OCCCO)ccc2N1C(=O)Cc1ccc(OC)cc1 (stereo not given in full),-0.186,0.307,-0.117,0.29,0.0151,0.0635,-0.391,-1.71 (inactive),0.146,-0.0994,0.479,-3.36 (inactive),0.365 (inactive),-1.4 (inactive),-0.204,0.761 (inactive),-0.128,0.146,-0.139,-0.0828
COCCOC(=O)N1C(=O)[C@@]2(c3ccccc31)[C@H](C(=O)Nc1nc3ccccc3s1)[C@H]1C(=O)O[C@H](c3ccccc3)[C@H](c3ccccc3)N1[C@@H]2c1ccc(OCCO)cc1,0.001,0.686,-0.0426,0.738,0.907,0.897,1.18,2.77 (inactive),0.381,-0.117,1.54,1.13 (inactive),1.36 (inactive),3.37 (inactive),3.23,1.07 (inactive),-0.0767,1.76,1.13,-0.0581
